PubChem BioAssay (NCI)
The panel holds about 79,000 compounds, 15% with a hit somewhere; the sample as a whole holds those more often. Values without a mark were called inactive. Calls of active or inactive are those of the source. Cut-off read from the data, not from the text of the source: active = growth inhibition above about 70%; inactive = the rest.

assay: NCI Yeast Anticancer Drug Screen. Data for the mlh1 rad18 strain (AID 175); conditions: S. cerevisiae mlh1 rad18 strain growth inhibition; at 5.0 µM (retest, dose inferred, filed as 0.5); stronger effect = higher value
How it was run: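 Test agents were incubated with a yeast strain of defined genotype (DNA damage repair defect). Inhibition of growth was derived by comparison with vehicle-exposed cultures.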

Structure (SMILES)	growth inhibition
Cc1cc2c(Br)cc(Br)c(O)c2nc1C(=O)c1ccccc1	32%
N=C1c2ccccc2-c2ccccc21	21%
COc1ccc(-c2cn(-c3ccccc3)c3ncnc(N)c23)cc1	-2%
Nc1ccc(N=Nc2ccccc2)c2ccccc12	4%
CS(=O)(=O)C(=Cc1ccccc1Cl)S(C)(=O)=O	38%
O=C1c2ccccc2C(=O)c2sc(Nc3cc(Cl)ccc3Cl)nc21	63%
COC1=CC(=O)c2c(O)c3c(c(O)c2C1=O)C=C(C)OC3O (centres undefined)	-9%
NC(=S)N/N=C1\NC(=O)/C(=C/c2ccc3c(c2)OCO3)S1	14%
CCN(CC)P(=S)(c1ccccc1CCP(=S)(c1ccccc1)c1ccccc1)N(CC)CC	-4%
CCC(=O)Oc1c(Cl)cc(Cl)c(Cl)c1Cl	16%
CCOC(=O)C(C)(C)C	3%
COC1=CC(=O)c2ncccc2C1=O	9%
O=C1CCSC(=S)N1c1ccccc1C(F)(F)F	1%
O=C1c2cccc(NCCNCCO)c2C(=O)c2cccc(NCCNCCO)c21	8%
CCOc1cc2c(cc1O)CC[C@@H]1[C@@H]2CC[C@]2(C)[C@@H](O)CC[C@@H]12	27%
S=C(N/N=C/c1ccccn1)N1CC2CCC(CC2)C1	99% (active)
COc1ccc(Nc2nc3ccccc3s2)cc1	10%
O=C(OCC1OC(OCC(OC(=O)c2ccccc2)C(OC(=O)c2ccccc2)C(OC(=O)c2ccccc2)c2cnn(-c3ccccc3)n2)C(OC(=O)c2ccccc2)C(OC(=O)c2ccccc2)C1OC(=O)c1ccccc1)c1ccccc1 (centres undefined)	-4%
O=C(CBr)Nc1ccc(Cc2ccc(NC(=O)CBr)cc2)cc1	25%
CCOC(=O)Sc1nc2ccccc2[nH]1	0%

Structure (SMILES)	growth inhibition
C=C1OC(=O)C(=O)N1CC(=O)O	-139%
Nc1ncnc2c1ncn2C1OCC(O)C1O (centres undefined)	21%
CCOC(=O)C(Cc1cc(I)c(Oc2ccc(OC)cc2)c(I)c1)NC(C)=O (centres undefined)	38%
BrCc1ccc([Si](c2ccccc2)(c2ccccc2)c2ccc(CBr)cc2)cc1	3%
O=C1OC(C2OC(=O)C(=O)C2C(=O)c2ccc(Cl)cc2)C(C(=O)c2ccc(Cl)cc2)C1=O (centres undefined)	-5%
Cc1ccc2c(c1)NC(=O)C(N=[N+]=[N-])(c1ccccc1)C2=O (centres undefined)	-4%
NC(=O)C1CCCN1C(=O)C1CCCN(Cc2cc(CN3CCCC(C(=O)N4CCCC4C(N)=O)C3)cc(CN3CCCC(C(=O)N4CCCC4C(N)=O)C3)c2)C1 (centres undefined)	-7%
CCCCN(CCCC)CC(O)Cc1cc2ccccc2c2ccccc12 (centres undefined)	18%
CN(/N=C\c1cccc([N+](=O)[O-])c1)C(c1cccc([N+](=O)[O-])c1)N(C)/N=C/c1cccc([N+](=O)[O-])c1 (centres undefined)	0%
O=C(CCl)NC(=O)N(/N=C/c1ccco1)c1ccccc1	3%
CC1CCN(CCCOC(=O)c2ccccc2)CC1	52%
COC(=O)C1=C(C(=O)OC)C2C(C)=CC(C)=CN2C(C(=O)OC)=C1C(=O)OC (centres undefined)	-4%
CO/N=C/c1ccc([N+](=O)[O-])s1	-108%
N/C(=N\N=C/c1ccc(O)c(O)c1O)NO	-5%
CC1=C[P+](c2ccccc2)(c2ccccc2)C=C(c2ccccc2)O1	34%
CC(C)SC(=S)Nc1ccc(Cl)c([N+](=O)[O-])c1	30%
Nc1ccc2oc(=O)c3ccccc3c2c1	22%
CCCCCSc1nc2ncnc(N)c2[nH]1	0%
CC(C)Cn1cnc2c(SCc3cccc(F)c3)nc(N)nc21	0%
